target: Shiga toxin 2 (Escherichia coli O157:H7) (UniProt P09385+P09386); test: E. coli 0.157:H7 Shiga Toxin SOP - stx2 screening assay; format: functional; parameters: scale not given: direction of the effect not stated beside the values; conditions: 30 µM

| SMILES | Percent Effect [%] |
| --- | --- |
| c1ccc(COC2CCN(c3cncc(-n4cccn4)n3)CC2)cc1 | -38.3 |
| Cc1cnn(CC2CCCN2C(=O)c2cc3ccccc3[nH]2)c1 (centres undefined) | 14.6 |
| COC(CNC(=O)N1CCC(n2cncn2)CC1)c1ccccc1 (centres undefined) | 7.26 |
| COc1ccc(-c2nc(CN3CCN(CCO)CC3)co2)cc1 | -96.9 |
| Cn1cc(Br)c(=O)c(NS(=O)(=O)c2cc(F)ccc2Cl)c1 | 16.3 |
| CN1C(=O)C[C@@H]2[C@@H]1CCN2S(=O)(=O)Cc1ccccc1 | -4.62 |
| CC(C)(C)NC(=O)C1CSCN1S(=O)(=O)c1cccc(F)c1 (centres undefined) | -19.4 |
| Cc1cc(C(=O)NCC2COCc3c(C)nnn3C2)no1 (centres undefined) | -17.1 |
| CC(C)c1n[nH]c(C2CN(C(=O)C3=COCC3)CCO2)n1 (centres undefined) | 17.2 |
| O=C(c1ccc(=O)[nH]n1)N1CC(c2nc(Cc3ccccc3)no2)C1 | -7.29 |
| CCOc1ccc(S(=O)(=O)NCc2cccnc2N(C)C)cc1 | -16.7 |
| CCOCCNc1nc(C2CCCC2)nc2c1cnn2C | 1.57 |
| Cc1noc(C)c1C(=O)N1CC[C@H]2C[C@@H](c3nccs3)O[C@@H]2C1 | 3.87 |
| Cc1nc(-c2ccccc2)sc1C(=O)NCCNc1ncccn1 | 28.3 |
| CN1CCC(NC(=O)NCCNc2ccccn2)CC1 | -5.67 |
| Cc1cnn(CCNCc2csc(-c3cccs3)n2)c1 | 19.3 |
| COc1ccc(OCCN(C)C(=O)NC(C)c2nncn2C)cc1 (centres undefined) | -14.8 |
| Cc1ncsc1C(=O)NCCn1nc2ccccn2c1=O | 15 |
| CCc1cnc(N2CC3(CCN(C(=O)c4ccoc4)C3)C2)nc1 | -30.6 |

From ChEMBL document CHEMBL3988442, “University of Dundee, Small-Polar-MMV Screening Library” (2021)
